The supplement of paper PMC6897291

Key:
[1] = system: U-2932; experiment: growth inhibition by drug alone (1 - RLU/untreated control) (fraction); higher = stronger inhibition; conditions: 177Lu-lilotomab satetraxetan 0 ug/ml
Summary of the method: (§1)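 A radiolabelled anti-CD37 antibody conjugate (~600 MBq/mg) was applied for 18 h at 0.5 µg/ml to RIVA and 1 µg/ml to U-2932 cells, with untreated cells run alongside. All cells were washed and seeded at 3,000 cells/well onto library-printed plates at 10/100 nM (RIVA) or 10/1,000 nM (U-2932). Growth inhibition was based on RealTime-Glo luminescence compared with untreated no-drug wells. Daily reads began on day 3 after 1 h at 37°C, with each value being 1 − RLU/mean of the 48 such wells on that plate.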

[2] = system: RIVA; experiment: as above; conditions: 177Lu-lilotomab satetraxetan 0 ug/ml
Summary of the method: as §1

[3] = system: U-2932; experiment: growth inhibition by drug plus 177Lu-lilotomab satetraxetan (1 - RLU/untreated control) (fraction); higher = stronger inhibition; conditions: 177Lu-lilotomab satetraxetan 1 ug/ml
Summary of the method: as §1

[4] = system: RIVA; experiment: as above; conditions: 177Lu-lilotomab satetraxetan 0.5 ug/ml
Summary of the method: as §1

SMILES	growth inhibition by drug alone ([1]; 10 nM, time (day): 3)	growth inhibition by drug alone ([1]; 10 nM, time (day): 4)	growth inhibition by drug alone ([1]; 10 nM, time (day): 5)	growth inhibition by drug alone ([1]; 10 nM, time (day): 6)	growth inhibition by drug alone ([1]; 1000 nM, time (day): 3)	growth inhibition by drug alone ([1]; 1000 nM, time (day): 4)	growth inhibition by drug alone ([1]; 1000 nM, time (day): 5)	growth inhibition by drug alone ([1]; 1000 nM, time (day): 6)	growth inhibition by drug alone ([2]; 10 nM, time (day): 3)	growth inhibition by drug alone ([2]; 10 nM, time (day): 4)	growth inhibition by drug alone ([2]; 10 nM, time (day): 5)	growth inhibition by drug alone ([2]; 10 nM, time (day): 6)	growth inhibition by drug alone ([2]; 100 nM, time (day): 3)	growth inhibition by drug alone ([2]; 100 nM, time (day): 4)	growth inhibition by drug alone ([2]; 100 nM, time (day): 5)	growth inhibition by drug alone ([2]; 100 nM, time (day): 6)	growth inhibition by drug plus 177Lu-lilotomab satetraxetan ([3]; 10 nM, time (day): 3)	growth inhibition by drug plus 177Lu-lilotomab satetraxetan ([3]; 10 nM, time (day): 4)	growth inhibition by drug plus 177Lu-lilotomab satetraxetan ([3]; 10 nM, time (day): 5)	growth inhibition by drug plus 177Lu-lilotomab satetraxetan ([3]; 10 nM, time (day): 6)	growth inhibition by drug plus 177Lu-lilotomab satetraxetan ([3]; 1000 nM, time (day): 3)	growth inhibition by drug plus 177Lu-lilotomab satetraxetan ([3]; 1000 nM, time (day): 4)	growth inhibition by drug plus 177Lu-lilotomab satetraxetan ([3]; 1000 nM, time (day): 5)	growth inhibition by drug plus 177Lu-lilotomab satetraxetan ([3]; 1000 nM, time (day): 6)	growth inhibition by drug plus 177Lu-lilotomab satetraxetan ([4]; 10 nM, time (day): 3)	growth inhibition by drug plus 177Lu-lilotomab satetraxetan ([4]; 10 nM, time (day): 4)	growth inhibition by drug plus 177Lu-lilotomab satetraxetan ([4]; 10 nM, time (day): 5)	growth inhibition by drug plus 177Lu-lilotomab satetraxetan ([4]; 10 nM, time (day): 6)	growth inhibition by drug plus 177Lu-lilotomab satetraxetan ([4]; 100 nM, time (day): 3)	growth inhibition by drug plus 177Lu-lilotomab satetraxetan ([4]; 100 nM, time (day): 4)	growth inhibition by drug plus 177Lu-lilotomab satetraxetan ([4]; 100 nM, time (day): 5)	growth inhibition by drug plus 177Lu-lilotomab satetraxetan ([4]; 100 nM, time (day): 6)
COCC[n+]1c2c(n(Cc3cnccn3)c1C)C(=O)c1ccccc1C2=O	0.948	0.947	0.963	0.974	0.989	0.989	0.989	0.989	0.984	0.981	0.98	0.981	0.98	0.979	0.98	0.979	0.945	0.95	0.969	0.977	0.988	0.988	0.989	0.991	0.988	0.985	0.986	0.986	0.986	0.989	0.989	0.989
COc1cc(OC2CCN(C)CC2)ccc1Nc1ncc2c(n1)n(C1CCCC1)c(=O)n2C	-0.0462	-0.0489	-0.0615	-0.034	-0.165	-0.184	-0.206	-0.247	-0.233	-0.291	-0.358	-0.453	-0.524	-0.553	-0.545	-0.66	-0.087	-0.0366	0.0152	0.102	-0.121	-0.0709	-0.0115	0.128	0.539	0.578	0.601	0.587	0.355	0.432	0.453	0.479
O=C1[C@H](CC[C@H](O)c2ccc(F)cc2)[C@@H](c2ccc(O)cc2)N1c1ccc(F)cc1 [Ezetimibe (Zetia)]	0.207	0.167	0.0126	-0.0222	0.1	0.113	0.0388	-0.0102	0.0453	0.0693	-0.0268	-0.174	-0.17	-0.068	-0.0985	-0.21	0.101	0.145	0.218	0.274	0.142	0.17	0.216	0.332	0.537	0.594	0.604	0.623	0.406	0.479	0.489	0.494
Nc1cccc2c1C(=O)N(C1CCC(=O)NC1=O)C2=O (configuration not stated) [Pomalidomide]	0.00761	0.0144	-0.0587	-0.183	0.0958	0.25	0.271	0.309	-0.0396	-0.0278	-0.0766	-0.254	-0.0764	-0.115	-0.132	-0.196	0.0211	0.034	0.0448	0.147	0.233	0.391	0.414	0.472	0.434	0.529	0.549	0.555	0.439	0.414	0.434	0.443
COc1cc(C(=O)NC(=S)Nc2cccc(NC(=O)c3ccccc3)c2)cc(OC)c1OC	0.147	0.139	0.0192	-0.0981	0.0988	0.139	0.108	0.0418	0.0482	0.0356	0.0061	-0.153	0.0949	0.0458	0.00408	-0.0801	0.0383	0.0678	0.111	0.148	-0.0454	0.0986	0.0849	0.125	0.491	0.568	0.58	0.595	0.562	0.589	0.588	0.568
Cn1cc(-c2ccc3nnc(C(F)(F)c4ccc5ncccc5c4)n3n2)cn1	-0.0908	-0.108	-0.0614	-0.0112	-0.151	-0.112	-0.0976	0.0327	-0.216	-0.252	-0.259	-0.266	-0.157	-0.252	-0.203	-0.226	-0.0849	-0.0323	0.0158	0.0612	-0.131	-0.0707	-0.0177	0.142	0.285	0.449	0.457	0.453	0.342	0.401	0.428	0.429
N#Cc1ccc(COC[C@H]2O[C@@H](n3c(NCc4ccc(Cl)c(Cl)c4)nc4c(N)ncnc43)[C@H](O)[C@@H]2O)cc1	0.115	0.0829	-0.00792	-0.0103	0.0695	0.0449	-0.0886	-0.0586	-0.00484	-0.0139	-0.22	-0.465	-0.367	-0.326	-0.323	-0.395	-0.0128	0.0586	0.0723	0.037	0.12	0.128	0.109	0.165	0.498	0.574	0.59	0.586	0.472	0.543	–	–
